Screening results as filed in PubChem.
Shown are actives, neighbours in structure and some others; about 10% of the full set was active somewhere.
GPT2 inh: blocks human glutamate pyruvate transaminase 2; Q8TD30; Recombinant GPT2, coupled pyruvate oxidase/HRP Amplex Red fluorescence; Potency, µM (series often up to 57.7 µM), inactives show at the highest dose activity change, negative = inhibition, actives largely listed as inhibitors; hit rate 0.25% among 100,000; AID 1671188; also: % is scaled to controls: 0 for no effect and ±100 for the full control effect; nearly all actives have a fitted effect of over 60% in size
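Recombinant GPT2 (10ng/uL) with 250uM a-KG and 2mM L-alanine, 30 min at room temperature, in HEPES pH 7.5 buffer. Pyruvate detected by pyruvate oxidase/HRP/Amplex Red fluorescence after 30 min in the dark; AOA (50uM) as positive control.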
NPR1 antag: antagonists of human natriuretic peptide receptor Npr1. hit rate 1.6% among 76,000. AID 1347048. HEK293 hNpr1 GloSensor cGMP, ANP-stimulated luminescence. Potency, µM (series often up to 46.3 µM), without a hit: top-dose activity change, negative = inhibition, usual class: inhibitors; calls by dose curve; also: % is scaled to controls: 0 for no effect and ±100 for the full control effect; nearly all actives have a fitted effect of over 60% in size
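HEK293 cells stably expressing human Npr1 and cGMP GloSensor pGS-40F, loaded 2 h with 2% GloSensor reagent, given compound 30 min at room temperature. Luminescence read before and 20 min after 0.1 nM hNppA.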
NIH3T3 tox: kills NIH 3T3 cells; NIH 3T3 viability, CellTiter-Glo ATP luminescence, 48-72 h; Potency, µM (titrated, usually from 96.7 µM), inactives show top-dose activity change, negative = cytotoxicity, usual class: inhibitors; hit rate 4.3% among 94,000; AID 1345082; also: % is scaled to controls: 0 for no effect and ±100 for the full control effect; nearly all actives have a fitted effect of over 55% in size
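ATP-dependent luminescence (CellTiter-Glo) served as the viability signal for NIH 3T3 cells treated with compound for 48 or 72 hr at 37 °C.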
FLuc inh: inhibitors of firefly (Photinus pyralis) luciferase | purified P. pyralis luciferase, luminescence, biochemical | hit rate 2.5% among 76,000 | AID 1347043 | P08659 | Potency, µM (series often up to 115 µM), hits mostly inhibitors; also: % is scaled to controls: 0 for no effect and ±100 for the full control effect; nearly all actives have a fitted effect of over 65% in size
Target sequence (P08659 whole entry, looked up): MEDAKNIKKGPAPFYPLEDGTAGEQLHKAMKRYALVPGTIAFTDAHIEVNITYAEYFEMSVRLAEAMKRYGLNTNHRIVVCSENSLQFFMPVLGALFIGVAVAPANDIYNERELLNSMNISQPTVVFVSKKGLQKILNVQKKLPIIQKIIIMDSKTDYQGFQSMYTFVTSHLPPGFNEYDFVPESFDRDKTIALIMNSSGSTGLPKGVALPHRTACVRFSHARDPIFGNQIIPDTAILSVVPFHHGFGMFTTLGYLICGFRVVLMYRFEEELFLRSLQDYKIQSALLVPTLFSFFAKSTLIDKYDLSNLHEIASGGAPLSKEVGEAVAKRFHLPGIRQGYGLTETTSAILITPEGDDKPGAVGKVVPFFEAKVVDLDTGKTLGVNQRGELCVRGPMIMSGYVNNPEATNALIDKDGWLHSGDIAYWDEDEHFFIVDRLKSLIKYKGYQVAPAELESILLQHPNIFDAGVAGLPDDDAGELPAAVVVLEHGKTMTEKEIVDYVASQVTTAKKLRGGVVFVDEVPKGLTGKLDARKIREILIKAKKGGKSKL
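Purified P. pyralis luciferase (10nM final) in 50mM Tris acetate pH 7.5, 10mM Mg acetate, 0.01% Tween-20, 0.05% BSA with 10uM D-luciferin and 10uM ATP. Compounds titrated qHTS. Luminescence imaged on CCD.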
HEK cytotox: HEK 293 cell cytotoxicity | AID 1345083 | HEK 293 viability, ATP luminescence (CellTiter-Glo), 48-72 h | Potency, µM (highest dose often 115 µM), inactives show top-dose activity change, negative = cytotoxicity, hits mostly inhibitors | hit rate 6.6% among 94,000; also: % is scaled to controls: 0 for no effect and ±100 for the full control effect; nearly all actives have a fitted effect of over 60% in size
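HEK 293 seeded at 250 cells/well receive compound via pintool. After 48 or 72 hr at 37 degree Celsius, 5% CO2 and 95% humidity, CellTiter-Glo is dispensed and luminescence read following 10 min at room temperature.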
Npr1 antag conf: confirmation of human Npr1 natriuretic peptide receptor antagonists. Potency, µM (doses to about 57.6 µM), for the others: top-dose activity change, negative = inhibition, usual class: inhibitors. shares compounds with NPR1 antag. hit rate 76% among 1,400. AID 1347044. HEK293 hNpr1 cGMP GloSensor luminescence, ANP-stimulated; calls by dose curve; also: nearly all actives have a fitted effect of over 70% in size
Npr2 selectivity: hNpr2 antagonism, selectivity versus Npr1; hit rate 67% among 1,400; Potency, µM (titrated, usually from 57.6 µM), inactives show at the highest dose activity change, negative = inhibition, most hits filed as inhibitors; AID 1347046; HEK293 hNpr2 GloSensor cGMP luminescence, CNP-stimulated; shares compounds with NPR1 antag; calls by dose curve; also: nearly all actives have a fitted effect of over 70% in size
FLuc inh counter: FLuc enzyme inhibition, Npr1 counter-screen. shares compounds with NPR1 antag. Potency, µM (top dose mostly 57.6 µM), for the others: at the top dose activity change, negative = inhibition, usual class: inhibitors. hit rate 0.7% among 1,400. purified FLuc enzyme, luminescence, Km substrate; also: 0% is about no effect
GloSensor cGMP: counter-screen for Npr1 antagonists: GloSensor control cell line | shares compounds with NPR1 antag | HEK293 GloSensor cGMP, SNP-stimulated, luminescence | Potency, µM (doses to about 57.6 µM), inactives show at the top dose activity change, negative = inhibition, hits mostly inhibitors | hit rate 69% among 1,400 | AID 1347051; calls by dose curve; also: % is scaled to controls: 0 for no effect and ±100 for the full control effect; nearly all actives have a fitted effect of over 70% in size
* marks the source's active call; other numbers are inactive results; i = inactive; ? = inconclusive; . = not tested or not shown; [ ] = another dose, or the depositor's remark. Unless noted, calls follow the shape of the dose curve; as a rule, active = well fitted curve in the direction sought with a large enough effect; inconclusive = small, poorly fitted or top-dose-only effect, or another doubt; inactive = no such curve, though single readings can be large; an effect the other way counts as inactive or inconclusive. Potency is read from the fitted curve at half-maximal effect.

SMILES	GPT2 inh	NPR1 antag	NIH3T3 tox	FLuc inh	HEK cytotox	Npr1 antag conf	Npr2 selectivity	FLuc inh counter	GloSensor cGMP
O=C(NC1CC1)c1nc2cccnc2n(Cc2ccccc2)c1=O	i	.	-25%[138 µM]	.	-14%[172 µM]	.	.	.	.
COc1ccc(CCNC(=O)C2CCCN2C(=O)c2cccc(-c3cccnc3)c2)cc1 (stereo unspecified)	.	.	-11%	.	-25%	.	.	.	.
O=C(c1ccc2c(c1)OCO2)N1CCC2(CC1)N=C(c1ccc(Br)cc1)NO2	-15%	13µM*	?	i	?	22µM*	19µM*	-2%	17µM*
O=C(NC1CCCN(c2cc(-c3ccc(F)cc3)[nH]n2)C1)c1ccc(C(F)(F)F)cc1 (stereo unspecified)	-9%	-7%	-17%	i	?	.	.	.	.
Cc1nc(N2CCC(C(=O)Nc3ccc(F)c(Cl)c3)CC2)cc(C(F)(F)F)n1	-4%	11µM*	?	i	25µM*	22µM*	22µM*	1%	22µM*
Cc1ccc(-c2cnc([C@@H]3COCCN3Cc3ccncc3)[nH]2)cc1	2%[88.5 µM]	4%[70.6 µM]	2%[174 µM]	i	-6%[172 µM]	.	.	.	.
Cc1ccc(C2Cn3nnc(C(=O)N4CCN(C(=O)c5cc(Cl)ccc5F)CC4)c3CO2)cc1 (stereo unspecified)	-8%	?	?	i	?	15µM*	19µM*	-2%	17µM*
Cc1ccccc1OCC(=O)NC1CCN(c2cc(-c3ccccc3)[nH]n2)CC1	1%	11µM*	?	i	25µM*	15µM*	22µM*	-2%	11µM*
COc1ccc(C(=O)N2CC[C@H](CO)[C@H](NC(=O)C3CC3)C2)cn1	2%	1%	-5%	i	i	.	.	.	.
O=C(Nc1ccc(F)cc1F)C1(CCO)CCN(c2ncccn2)C1 (stereo unspecified)	-6%	1%	-18%	i	?	.	.	.	.
Cc1nc(-c2ccc(OC3CCN(C(=O)NC(C)C)C3)cc2)no1 (stereo unspecified)	i	-26%	-28%	i	?	.	.	.	.
Cc1ccc(C2Cn3nnc(-c4noc(-c5ccoc5)n4)c3CO2)cc1 (stereo unspecified)	-7%	?	i	i	14%	?	?	0%	-3%
Cc1nn2c(c1-c1cccnc1N1CCOCC1)N(Cc1ccccc1F)CCC2	2%[88.5 µM]	-18%[70.6 µM]	?	i	?	.	.	.	.
CCCC(=O)N1CCC2(CC1)CC(N(Cc1ccc(F)cc1)C1CC1)CCO2 (stereo unspecified)	i	-25%	-18%	i	?	-25%	-5%	2%	-26%
Cc1ccc(C(=O)N2CCN(c3cc(-c4ccccc4)[nH]n3)CC2)cc1F	i	-18%	?	i	?	.	.	.	.
O=C(NC1CCN(Cc2ccccc2)CC1)c1cc2n(n1)CC(c1ccc3c(c1)OCO3)OC2 (stereo unspecified)	i	13µM*	?	i	?	22µM*	22µM*	-1%	17µM*
COc1ccc(C(=O)Nc2ccc(-c3noc([C@@H]4CCCN4CCCc4ccccc4)n3)cn2)cc1	1%	13µM*	?	i	16µM*	17µM*	19µM*	-24%	14µM*
O=C(NCCC1CCN(C(=O)Nc2ccccc2)CC1)c1ccc(F)cc1	-4%	-14%	-5%	?	2%	.	.	.	.
COc1ccccc1Nc1cnc2ccc(-c3cccc(CO)c3)nn12	i	?	?	i	?	.	.	.	.
c1ccc(Oc2ccccc2-c2cc3c(cn2)CN(Cc2ccncc2)CCN3)cc1	4%[88.5 µM]	-27%[70.6 µM]	?	i	?	.	.	.	.
O=C1CC2(CCN(C(=O)C3CCN(C(=O)c4ccc(Cl)nc4)CC3)CC2)Oc2ccccc2N1	i	.	-17%	.	-12%	.	.	.	.
CCCNC(=O)c1cc(-c2ccc(F)cc2)cn1C	i	?	-32%	i	-24%	-27%	-7%	-1%	-26%
O=C(Nc1ccc(F)cc1)c1c[nH]c2cccnc12	i	.	?	.	?	?	?	4.4µM*	22µM*
COCC1CN(C)CC12CCN(C(=O)c1cc(Cl)ccc1OC)CC2 (stereo unspecified)	i	-5%	-29%	i	?	.	.	.	.
COc1ccccc1Nc1ccnc(N2CCCC(C(=O)NCCSC)C2)n1 (stereo unspecified)	i	.	?	.	?	.	.	.	.
SMILES	GPT2 inh	NPR1 antag	NIH3T3 tox	FLuc inh	HEK cytotox	Npr1 antag conf	Npr2 selectivity	FLuc inh counter	GloSensor cGMP
Cc1ccsc1C(=O)N1CCN(c2cc(-c3ccc(Cl)cc3)[nH]n2)CC1	i	13µM*	25µM*	i	?	24µM*	27µM*	-11%	22µM*
O=[S+]([O-])(Nc1ccccc1)c1ccc2c(c1)OCCN(Cc1cccnc1)C2	-3%[88.5 µM]	22µM*	?	i	?	40µM*	?	6%[86.2 µM]	40µM*
Cn1ncc2c(C(=O)NCc3ccccc3F)cc(-c3cccc(C(F)(F)F)c3)nc21	.	.	-31%	.	-28%	.	.	.	.
CNC(=O)[C@H]1C[C@]2(CCCCN(C)C2=O)N(C(=O)Cc2cccs2)[C@H]1c1ccccc1	.	.	?	.	5%	.	.	.	.
CN(C)c1ccc(CN2CCn3c(nnc3-c3ccccc3)C2)cc1	i	.	-6%	.	-1%	.	.	.	.
COc1cccc(-c2noc(CC3CCN(C(=O)c4ccc(OC)cc4C)CC3)n2)c1	-9%	3.5µM*	?	i	?	3.4µM*	4.8µM*	2%	2.7µM*
O=C(Nc1cccnc1)c1nc2c(o1)CCN(Cc1ccc(F)cc1F)CC2	3%[88.5 µM]	32µM*	?	i	?	40µM*	40µM*	-24%[86.2 µM]	35µM*
